PubChem BioAssay (NCATS)
“And” between values parts separate entries of the source, which are not always exact repeats. Equal values may be shown once. Results filed as inconclusive are left out. A call without a number means that no potency is given here. The source made the active and inactive calls. The call rests on the fitted dose curve; in most records, active means well fitted activation curve with a large enough effect in the signal ratio; inconclusive means small, poorly fitted or top-dose-only effect, or effect the other way, or a change in a side signal; inactive means flat fitted curve, though single readings scatter; the % refers to the signal ratio.

Experiment: qHTS assay for small molecule agonists of the antioxidant response element (ARE) signaling pathway (AID 651741)
Details: HepG2 ARE-bla reporter, beta-lactamase FRET ratio, 16 h; series mostly up to 96 µM
Excerpt: National Center for Advancing Translational Sciences [NCATS]
NIH Chemical Genomics Center [NCGC]
U.S. Environmental Protection Agency [EPA]
National Institutes of Environmental Health Sciences [NIEHS]
National Toxicology Program [NTP]
Oxidative stress has been implicated in the pathogenesis of a variety of diseases ranging from cancer to neurodegeneration. The antioxidant response element (ARE) signaling pathway plays an important role in the amelioration of oxidative stress. The CellSensor ARE-bla HepG2 cell line (Invitrogen) can be used for analyzing the Nrf2/antioxidant response signaling pathway. Nrf2 (NF-E2-related factor 2) and Nrf1 are transcription factors that bind to AREs and activate these genes. The CellSensor ARE-bla Hep G2 cell line contains a beta-lactamase reporter gene under control of the Antioxidant Response Element (ARE) stably integrated into HepG2 cells. The activation of the report gene under culture conditions can be detected by fluorescence intensity. This cell line can be used to screen chemicals in a 1536-well plate format and to identify agonists that induce oxidative stress.
The ARE-bla cells were dispensed at 2,000 cells/5 ul/well in 1536-well black wall/clear bottom plates using a Multidrop dispenser. After the assay plates were incubated at a 37 C/5% CO2 incubator for 5 hours, 23 nL of compounds dissolved in DMSO, positive controls or DMSO only was transferred to the assay plate by a pin tool. The plates were incubated at 37 C for 16 hours. After 1 uL of LiveBLAzer B/G FRET substrate was added using a Flying Reagent Dispenser, the plates were incubated at room temperature for 2 hours, and fluorescence intensity was measured by an Envision plate reader.
Potency means the concentration at half of the fitted maximal effect.

Q: With O=S(=O)(O)F as the compound, how does the Potency read?
A: Its Potency is “inactive”.

Q: With ClCCBr as the compound, how does the Potency read?
A: Its Potency is “inactive”.

Q: With CN(C)c1ccc(N)cc1 as the compound, how does the Potency read?
A: The Potency was 33.5 µM (active).

Q: Which Potency does the source give for CCN(CC)N=O here?
A: The Potency was “inactive”.

Q: With CCSC(=O)N1CCCCCC1 as the compound, how does the Potency read?
A: Its Potency is 66.8 µM (active).

Q: Which Potency does the source give for ClC=CCl here?
A: Its Potency is “inactive”.

Q: Which Potency does the source give for O=C(O)C(Cl)(Cl)Br here?
A: Its Potency is 42.2 µM (active).

Q: For O=[N+]([O-])c1ccc(Cl)cc1, which Potency is on record?
A: Its Potency is “inactive”.

Q: With CN1CSC(=S)N(C)C1 as the compound, how does the Potency read?
A: Its Potency is 42.2 µM (active) and 27.3 µM (active).

Q: With CCN(CC)CCO as the compound, how does the Potency read?
A: The Potency was “inactive”.

Q: With Nc1ccc(Oc2ccc(N)cc2)cc1 as the compound, how does the Potency read?
A: Its Potency is “inactive”.

Q: For C=CC(=O)OCCN(C)C, which Potency is on record?
A: The Potency was “inactive”.

Q: With CCOC(=O)CC(SP(=O)(OC)OC)C(=O)OCC (stereo not given) as the compound, how does the Potency read?
A: The Potency was 42.2 µM (active).

Q: Which Potency does the source give for FC(Cl)(Cl)Cl here?
A: Its Potency is “inactive”.

Q: With O=[N+]([O-])c1cccc2c([N+](=O)[O-])cccc12 as the compound, how does the Potency read?
A: Its Potency is 4.73 µM (active).

Q: Which Potency does the source give for O=C(O)C(Br)CBr (stereo not given) here?
A: The Potency was 42.2 µM (active).

Q: Which Potency does the source give for ClCc1ccccc1 here?
A: Its Potency is “inactive”.

Q: Which Potency does the source give for CC(C)Br here?
A: The Potency was “inactive”.

Q: For OCCCCO, which Potency is on record?
A: Its Potency is “inactive”.

Q: With C=CCBr as the compound, how does the Potency read?
A: Its Potency is “inactive”.

Q: Which Potency does the source give for Nc1cc(Cl)ccc1O here?
A: Its Potency is 10.6 µM (active).

Q: With CN(C)C(=O)Nc1cccc(C(F)(F)F)c1 as the compound, how does the Potency read?
A: Its Potency is “inactive”.

Q: Which Potency does the source give for O=[N+]([O-])c1cc(Cl)c(Cl)cc1Cl here?
A: The Potency was 26.6 µM (active).

Q: Which Potency does the source give for Cc1ccc2c(C)cccc2c1 here?
A: The Potency was “inactive”.

Q: Which Potency does the source give for CCCCCOC(=O)c1ccccc1C(=O)OCCCCC here?
A: The Potency was “inactive”.

Q: Which Potency does the source give for CCCCOCC1CO1 (stereo not given) here?
A: Its Potency is “inactive”.

Q: For Oc1cc(Cl)c(Cl)c(Cl)c1, which Potency is on record?
A: The Potency was 23.7 µM (active).

Q: With [O-][Cl+]O as the compound, how does the Potency read?
A: Its Potency is “inactive”.

Q: Which Potency does the source give for C=C(C)CCl here?
A: Its Potency is “inactive”.

Q: For O=NN1CCCCC1, which Potency is on record?
A: The Potency was “inactive”.

Q: For Cc1cc(N=Nc2ccccc2C)ccc1N, which Potency is on record?
A: The Potency was 1.88 µM (active) and 4.86 µM (active).

Q: For Cc1ccc(N=C=O)cc1N=C=O, which Potency is on record?
A: Its Potency is “inactive”.

Q: Which Potency does the source give for Cl/C=C/CCl here?
A: The Potency was “inactive”.

Q: Which Potency does the source give for Nc1ccccc1-c1ccccc1 here?
A: Its Potency is 42.2 µM (active).

Q: Which Potency does the source give for NC1CCC(CC2CCC(N)CC2)CC1 (stereo not given) here?
A: Its Potency is “inactive”.

Q: Which Potency does the source give for CN(C)N=O here?
A: The Potency was “inactive”.

Q: For CCOC(=O)CBr, which Potency is on record?
A: Its Potency is “inactive”.

Q: Which Potency does the source give for CN(C)c1ccc(N=Nc2ccccc2)cc1 here?
A: Its Potency is 37.6 µM (active).

Q: For CC1CC(=O)O1 (stereo not given), which Potency is on record?
A: The Potency was “inactive”.

Q: For O=[N+]([O-])c1ccccc1-c1ccccc1, which Potency is on record?
A: Its Potency is “inactive”.
